Most compounds without a hit are left out; they make up all but 4.2% or so of the library.
PLK1 PBD inh: inhibitors of human PLK1 polo-box domain binding; Plk1 PBD binding of FITC phosphopeptide, fluorescence polarization; P53350; Potency, µM, most hits filed as inhibitors; hit rate 2.8% among 360,000; note: series mostly up to about 57 µM; nearly all actives have a fitted effect of over 65% in size
Target sequence (P53350 whole entry, looked up, the tested form may be a part): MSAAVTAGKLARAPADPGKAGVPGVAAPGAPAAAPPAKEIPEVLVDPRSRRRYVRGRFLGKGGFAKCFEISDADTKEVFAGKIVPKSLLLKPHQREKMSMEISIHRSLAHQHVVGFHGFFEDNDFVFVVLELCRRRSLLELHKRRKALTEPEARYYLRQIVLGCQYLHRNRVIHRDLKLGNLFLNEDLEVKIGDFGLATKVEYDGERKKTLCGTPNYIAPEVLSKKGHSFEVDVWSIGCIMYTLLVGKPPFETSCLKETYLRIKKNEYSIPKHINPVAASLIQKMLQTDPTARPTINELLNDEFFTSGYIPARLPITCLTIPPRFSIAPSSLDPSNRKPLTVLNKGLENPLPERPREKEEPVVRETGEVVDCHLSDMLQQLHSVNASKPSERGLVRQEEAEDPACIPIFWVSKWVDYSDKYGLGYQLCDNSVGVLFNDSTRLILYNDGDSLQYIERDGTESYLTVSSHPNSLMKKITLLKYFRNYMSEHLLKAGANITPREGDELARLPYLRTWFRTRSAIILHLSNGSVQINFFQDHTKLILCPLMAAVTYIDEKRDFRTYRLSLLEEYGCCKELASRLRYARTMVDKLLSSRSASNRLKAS
VDR inhibitor: inhibitors of human vitamin D receptor; Potency, µM, actives largely listed as inhibitors; P11473; VDR-SRC2-3 peptide fluorescence polarization, 2 h; hit rate 0.93% among 400,000
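Compounds are added to VDR with labelled SRC2-3 coactivator peptide and held 2 h at room temperature. Inhibition of the VDR–peptide interaction is then read as a change in fluorescence polarization.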
Sfp PPTase inh: blocks B. subtilis Sfp PPTase activity; Q9F4F7; Biochemical Sfp PPTase activity, qHTS; Potency, µM, most hits filed as inhibitors; hit rate 3.5% among 310,000; AID 1490;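 note: the enzyme is Sfp with the accession as filed and its product quenches rhodamine fluorescence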
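After 15 min at room temperature with compound, 15 nM Sfp received 5 uM rhodamine-CoA plus 12.5 uM BHQ-2-ybbR (50 mM Hepes pH 7.6, 10 mM MgCl2). Rate came from the fluorescence difference over 30 min, ex 525/em 598 nm.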
12-LOX inh: blocks human arachidonate 12S-lipoxygenase; P18054; Potency, µM (series often up to 108 µM), most hits filed as inhibitors; hit rate 1.1% among 580,000; purified 12hLO, xylenol orange hydroperoxide absorbance
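Purified human 12hLO at 150 nM in 25 mM Hepes, 0.01% Triton X-100, pH 7.0, preincubated 15 min at room temperature with compound. Reaction started with 40 uM arachidonic acid, 30 min at room temperature. Hydroperoxide measured by Fe-xylenol orange, 573/405 nm absorbance ratio.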
Large screens that a line does not name were inactive. Calls come from the whole dose curve; as a rule, active = well fitted curve in the direction sought with a large enough effect; inconclusive = small, poorly fitted or top-dose-only effect, or another doubt; inactive = no such curve, though single readings can be large; an effect the other way counts as inactive or inconclusive.

COc1cc(/C=C2/SC(=S)N(CC(=O)Nc3nc4ccccc4s3)C2=O)cc(OC)c1OC	none
COc1ccccc1NC(=S)N1CCN(c2ccccn2)CC1	none
O=C(Nc1cnc2ccccc2c1)N1CCOCC1	PLK1 PBD inh 26.7µM, 12-LOX inh inconclusive
O=C1N/C(=C/c2ccco2)C(=O)N1Cc1ccccc1F	Sfp PPTase inh 50µM, 12-LOX inh inconclusive
CC(Nc1n[nH]c(=S)[nH]c1=O)C(=O)OCc1ccccc1 (centres undefined)	PLK1 PBD inh inconclusive, 12-LOX inh inconclusive
O=C(O)c1cccc(-n2cccc2/C=C2/NC(=O)N(c3ccc(Cl)cc3)C2=O)c1	PLK1 PBD inh 4.7µM, Sfp PPTase inh 14µM, 12-LOX inh 7.9µM
Oc1c(Br)cc(/C=N/n2c(-c3ccccc3)n[nH]c2=S)c(O)c1Br	PLK1 PBD inh 6.7µM, VDR inhibitor inconclusive (no result: 12-LOX inh)
CCC1C(=O)NCCN1C(=O)c1cc(COc2cc(C)ccc2C)on1 (centres undefined)	none
CC1CCCCN1C(=S)Nc1ccc2nc3n(c(=O)c2c1)CCCCC3 (centres undefined)	none
CC(C)CN(/C=N/c1sc2c(c1C#N)CCCCC2)CC(C)C	none
O=C(Nc1ccc2c(c1)OCCO2)C(=O)NC1CC1	none
Cc1nc(SCC(=O)Nc2ccccc2)c2oc3ccccc3c2n1	12-LOX inh inconclusive
N#Cc1c(Nc2ccccc2C(F)(F)F)s[nH]c1=O	PLK1 PBD inh 26.7µM, VDR inhibitor inconclusive, Sfp PPTase inh 3.55µM, 12-LOX inh inconclusive
Cc1cccc2nc(COc3ccc(-c4ccccc4)cc3)cn12	Sfp PPTase inh 44.7µM (no result: PLK1 PBD inh, VDR inhibitor, 12-LOX inh)
O=C(Nc1cccc(C(=O)NC2CC2)c1)c1ccccc1	none (no result: Sfp PPTase inh)
Cc1snc(SCC(=O)c2ccc(Cl)cc2)c1C#N	PLK1 PBD inh 21µM, Sfp PPTase inh 28µM, 12-LOX inh inconclusive
CCc1c(O)nc(SC2CC(=O)N(c3ccccc3)C2=O)[nH]c1=O (centres undefined)	Sfp PPTase inh inconclusive, 12-LOX inh 10µM
CCCCn1nnc(NC(=O)Cc2ccc(Cl)cc2)n1	none
C/C(=N/Nc1ccccc1)c1ccc(Cl)s1	12-LOX inh 5µM (no result: PLK1 PBD inh, VDR inhibitor, Sfp PPTase inh)
COC(=O)c1cc(C#N)c(SCc2ccccc2)nc1C	none
Cc1ccc(S(=O)(=O)n2nc(-c3ccco3)nc2N)cc1	Sfp PPTase inh 89µM
Cc1ccc(OCCn2cc(C(=O)c3cccs3)c3ccccc32)cc1	none (no result: PLK1 PBD inh, Sfp PPTase inh)
COc1ccc(C(=S)N2CCCCCC2)cc1	PLK1 PBD inh 27µM, VDR inhibitor inconclusive, 12-LOX inh inconclusive
COc1ccc(NC(=O)N2CCN(S(C)(=O)=O)CC2)cc1	PLK1 PBD inh 27µM, VDR inhibitor inconclusive
O=C(O)COc1cccc(NC(=O)C2CCCO2)c1 (centres undefined)	none
O=C(c1ccc2c(c1)OCCO2)N1CCCC(CNS(=O)(=O)c2cccs2)C1 (centres undefined)	none
Cc1ccccc1C(=O)Nc1ccc(N2CCN(C)CC2)nc1	none
Cc1ccc(Cl)cc1N1CCN(C(=O)Cn2ncn3cccc3c2=O)CC1	none
Cc1ccccc1N1CC(c2nc3ccccc3n2CCC2CCCCC2)CC1=O (centres undefined)	12-LOX inh inconclusive (no result: PLK1 PBD inh, Sfp PPTase inh)
COC(=O)c1ccc2c(=O)n(NC(C)=O)c(=S)[nH]c2c1	Sfp PPTase inh 3.98µM, 12-LOX inh inconclusive
CCOC(=O)c1[nH]c(C)c(/C(O)=C2\C(=O)C(=O)N(CCCN3CCOCC3)C2c2cccnc2)c1C (centres undefined)	none
C=CCOc1ccc(C=CC(=O)c2c(O)c(OC)c(OC)c(OC)c2OC)cc1	VDR inhibitor 45µM (no result: Sfp PPTase inh)
N#Cc1c(Nc2ccccc2Cl)s[nH]c1=O	PLK1 PBD inh inconclusive, VDR inhibitor inconclusive, Sfp PPTase inh 3.98µM, 12-LOX inh inconclusive
CCc1noc(C)c1C(=O)Oc1ccc(N(C)S(=O)(=O)c2ccccc2)cc1	none (no result: Sfp PPTase inh)
COc1cccc(/C=N/NC(=O)Cn2cnc3c2c(=O)n(C)c(=O)n3C)c1	PLK1 PBD inh 24µM, VDR inhibitor inconclusive
Cc1cc(C)cc(NC(=O)CSc2nc3[nH]ncc3c(=O)[nH]2)c1	12-LOX inh inconclusive
O=C(c1ccc2nc(-c3ccco3)c(-c3ccco3)nc2c1)N1CCN(c2ncccn2)CC1	Sfp PPTase inh 14µM, 12-LOX inh inconclusive
CN1CC=C2C(C#N)=C(N)C(C#N)(C#N)[C@H](c3cccs3)[C@H]2C1	PLK1 PBD inh 21µM, VDR inhibitor inconclusive (no result: 12-LOX inh)
COC(=O)N1CCc2c(sc(NC(=O)C3COc4ccccc4O3)c2C(N)=O)C1 (centres undefined)	PLK1 PBD inh 10.6µM, VDR inhibitor 89.1µM, 12-LOX inh 17.8µM (no result: Sfp PPTase inh)
O=C1OC(c2ccc(Cl)cc2)=N/C1=C\C=C\c1ccco1	Sfp PPTase inh 44.7µM, 12-LOX inh inconclusive
Cc1cc(S(=O)(=O)NCC2CN(Cc3ccccc3)CCO2)ccc1Br (centres undefined)	none (no result: PLK1 PBD inh, VDR inhibitor, Sfp PPTase inh)
COc1ccc(OCC(=O)Nc2c(C(=O)N3CCN(c4ccccc4)CC3)oc3ccccc23)cc1	none (no result: PLK1 PBD inh, Sfp PPTase inh)
S=C(NCCCCN(Cc1ccc(Cl)cc1)c1ccc(Br)cn1)NCCCc1cnc[nH]1	12-LOX inh 35µM (no result: PLK1 PBD inh, Sfp PPTase inh)
O=C(Nc1ccncc1)c1cccc(S(=O)(=O)N2CCc3ccccc32)c1	none (no result: Sfp PPTase inh)
C#CCCCCCCCCCCCc1ccco1	VDR inhibitor 35µM, 12-LOX inh inconclusive (no result: PLK1 PBD inh)
Cc1ccc(/C=N/c2sc3c(c2C#N)CCC3)s1	12-LOX inh inconclusive
CCCc1nc2c(sc3nc4c(cc32)COC(C)(C)C4)c(=O)n1Cc1ccco1	Sfp PPTase inh 28µM
COc1cc(C(=O)N/C(=C\c2cn(C)c3ccccc23)C(=O)NCCCN2CCOCC2)cc(OC)c1OC	PLK1 PBD inh 16.8µM, VDR inhibitor inconclusive
Cc1cccc(CNC(=O)c2nnn3cc(C)[nH]c(=O)c23)c1	none (no result: PLK1 PBD inh, VDR inhibitor, Sfp PPTase inh)
O=C(NCCO)Nc1ccc2nsnc2c1	none
CCOC(=O)C(NC(=O)CC)(Nc1sc(C)c(CC)c1C#N)C(F)(F)F (centres undefined)	none
O=C(Cn1c(=O)oc2ccccc21)Nc1n[nH]c(=S)s1	PLK1 PBD inh inconclusive, VDR inhibitor inconclusive, Sfp PPTase inh 32µM
O=C1C(=O)N(CCCN2CCOCC2)C(c2ccc(F)cc2)/C1=C(/O)c1ccccc1 (centres undefined)	12-LOX inh inconclusive
COc1cc2c(cc1OC)C(C)N(C(=O)c1cc(Cl)nc(Cl)c1)CC2 (centres undefined)	none
CN(C)CCCNC(=O)c1nc2ccccc2c(=O)[nH]1	none (no result: PLK1 PBD inh, VDR inhibitor, Sfp PPTase inh)
Cc1ccc(CNC(=O)[C@H](C)[C@H]2C[C@]2(C)[C@H](NC(=O)OCc2ccccc2)c2ccccc2)o1	Sfp PPTase inh 50µM (no result: 12-LOX inh)
COc1ccccc1NC(=O)NCc1ccccc1F	PLK1 PBD inh 33.6µM
C=CCN1CCN(C(c2cc(OC)ccc2OC)c2nnnn2CC2CCCO2)CC1 (centres undefined)	PLK1 PBD inh 29.9µM

Source: PubChem BioAssay
